A number with no mark means an inactive call.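 The calls were made as follows: active = viability at or below 10% of carrier control in both of two separate runs; inconclusive = viability at or below 10% in only one of the two runs; inactive = the rest.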
assay: reduced viability of SK-BR-3 breast cancer cells – cell-based, 24 h, human, pilot screen (AID 572); settings: SK-BR-3 viability, CellTiter-Glo luminescence, at 10 µM, stronger effect = lower value;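 also: compound exposure lasted between 18 and 24 h rather than exactly 24 h; 100% = carrier-treated control wells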

| Compound | viability [%] |
| --- | --- |
| Cn1c(-c2ccccc2)cnc1SCc1nc2ccccc2c(=O)[nH]1 | 107 |
| COc1ccc(N2C(=O)C(Cl)=C(N3CCCC3)C2=O)cc1 | 97 |
| Cc1ccc(-n2c(N)c(C(N)=O)sc2=S)cc1 | 87 |
| O=C(Nc1ccc(N2CCOCC2)c(Cl)c1)c1ccc(Br)o1 | 91 |
| NS(=O)(=O)c1ccc(CCNC(=O)c2cccnc2)cc1 | 126 |
| C[N+](C)(C)CCOP(=O)([O-])OC[C@H](O)CO | 100 |
| Cn1c(=O)[nH]c(=O)c2c1nc(N1CCc3ccccc3C1)n2CCSc1nc2ccccc2s1 | 72 |
| CCOC(=O)c1ccc(COC(=O)c2cc3ccccc3oc2=O)o1 | 114 |
| CCc1c(C)c2ccc(OCC(=O)OC)cc2oc1=O | 109 |
| Cc1c(NC(=O)C(C)Oc2ncnc3ccccc23)c(=O)n(-c2ccccc2)n1C (centres undefined) | 115 |
| COc1nc(OC)nc(N2CCC(C(=O)NCc3cccs3)CC2)n1 | 93 |
| CCCCOc1ccccc1C1C(C(N)=O)=C(C)Nc2nnnn21 (centres undefined) | 110 |
| O=C(NCCCN1CCN(Cc2ccccc2)CC1)C1CCN(c2nnc(-n3cccc3)s2)CC1 | 118 |
| CCN(CC)CCCNC1CCS(=O)(=O)C1 (centres undefined) | 126 |
| N#CC1=C(N)N2C(=C(C#N)C13CCCCC3)SC1CCCCC12O (centres undefined) | 72 |
| COc1ccccc1CNC(=O)C(C)NS(=O)(=O)c1ccccc1 (centres undefined) | 113 |
| O=C(CSc1ccc(-c2ccccc2)nn1)N1CCOCC1 | 94 |
| Cc1oc2cc3c(C(=O)OCCN(C)C)c(C)oc3cc2c1C(=O)OCCN(C)C | 92.5 |
| CCOc1cc(C2Nc3ccccc3C(=O)N2c2ccccc2OC)ccc1O (centres undefined) | 98 |
| O=C(c1cccc2c1C(=O)N(Cc1cccnc1)C2)N1CCN(c2ccccc2)CC1 | 127 |

| Compound | viability [%] |
| --- | --- |
| O=C(CSc1oc(-c2ccco2)nc1S(=O)(=O)c1ccccc1)NCC1CCCO1 (centres undefined) | 97 |
| Nc1cc(=O)[nH]c(SCC(=O)Nc2ccc(Br)cc2)n1 | 96 |
| CC1(C)S[C@@H]2[C@H](NC(=O)[C@H](N)c3ccccc3)C(=O)N2[C@H]1C(=O)O | 103 |
| CC(=O)Nc1nc(C)c(-c2csc(Nc3ccc(O)cc3)n2)s1 | 114 |
| O=C(CCn1c(=O)oc2ccccc21)N1CCCCCC1 | 112 |
| O=C(O)CCN(CCC(=O)O)c1nnc(SCc2ccccc2)s1 | 91 |
| CC(=O)OCC(=O)[C@@]12OC(C)(C)O[C@@H]1C[C@H]1[C@@H]3C[C@H](F)C4=CC(=O)C=C[C@]4(C)[C@@]3(F)[C@@H](O)C[C@@]12C | 104 |
| COC(=O)CCC(=O)CN | 111 |
| C=CCN=C1SCC(=O)N1S(=O)(=O)c1ccc(C)cc1 | 88 |
| O=C1c2ccccc2C(=O)N1CCN1CCCCC1 | 98 |
| CN(C)c1ccc(NC(=O)Nc2cccc(Cl)c2)cc1 | 83 |
| COC(=O)[C@H](C)NC(=O)Nc1cccc(C(F)(F)F)c1 | 145 |
| Cc1c(C=NCCOCc2ccccc2)cnn1C | 92 |
| COC(=O)c1cccc(Nc2cc(C)nc(-c3ccccc3O)n2)c1 | 69 |
| CCN(CC)C(=O)c1ccc(O)c(OC)c1 | 100 |
| CC(C)CN(CC(C)C)c1nc(N)c(C#N)c(CC#N)c1C#N | 106 |
| c1cnc(NCCNc2ncccn2)nc1 | 98 |
| C=CCn1c(SCC#N)nc2c(c1=O)C(C)(C)Cc1ccccc1-2 | 104 |
| COc1cc(NS(=O)(=O)c2ccc(N)cc2)ncn1 | 107 |
